Laboratory results from the supplement of paper PMC10849652.
About 7,900 targets were measured; listed, in parts, are those with a hit and a random draw of the rest. About 0.6% of all pairs of compound and target were hits.

The targets below were run with C1=CC=C(C=C1)C2=NC(=C(N2)C3=CC=NC=C3)C4=CC(=C(C=C4)Cl)O (assay: log2 fold change, soluble protein after heating vs DMSO (PISA); higher = thermal stabilisation; K562 cells, 10 uM, 30 min; active = over 0.2 and 3.5 SD of the protein, either way, in both replicates (recomputed)).
In short: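 K562 cells (2×10^6 cells/mL) were treated with 10 μM compound for 30 min, and aliquots were heated for 3 min over 48°C-58°C. Pooled aliquots were extracted in PBS with 0.5% NP-40 at 4°C, and the supernatant after 21,000xg for 90 min was measured by TMTpro 16plex LC-MS/MS with channel sums equalised. Reported thermal stability, relative to control samples and from duplicates, is a log2 fold change.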

Chain of UniProt P13861 (P13861 whole entry, looked up): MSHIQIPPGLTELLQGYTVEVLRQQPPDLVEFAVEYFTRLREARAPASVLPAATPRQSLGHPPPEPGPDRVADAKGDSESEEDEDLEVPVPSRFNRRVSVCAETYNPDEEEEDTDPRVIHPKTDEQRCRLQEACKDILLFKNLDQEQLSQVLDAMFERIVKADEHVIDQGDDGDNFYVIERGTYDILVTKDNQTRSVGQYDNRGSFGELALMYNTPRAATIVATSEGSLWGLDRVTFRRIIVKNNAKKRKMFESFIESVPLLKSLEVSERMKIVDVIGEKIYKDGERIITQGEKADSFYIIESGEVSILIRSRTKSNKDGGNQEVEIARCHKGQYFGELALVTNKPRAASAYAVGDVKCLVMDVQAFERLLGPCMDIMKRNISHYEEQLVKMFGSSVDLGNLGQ
Chain of UniProt P28340 (P28340 whole entry, looked up): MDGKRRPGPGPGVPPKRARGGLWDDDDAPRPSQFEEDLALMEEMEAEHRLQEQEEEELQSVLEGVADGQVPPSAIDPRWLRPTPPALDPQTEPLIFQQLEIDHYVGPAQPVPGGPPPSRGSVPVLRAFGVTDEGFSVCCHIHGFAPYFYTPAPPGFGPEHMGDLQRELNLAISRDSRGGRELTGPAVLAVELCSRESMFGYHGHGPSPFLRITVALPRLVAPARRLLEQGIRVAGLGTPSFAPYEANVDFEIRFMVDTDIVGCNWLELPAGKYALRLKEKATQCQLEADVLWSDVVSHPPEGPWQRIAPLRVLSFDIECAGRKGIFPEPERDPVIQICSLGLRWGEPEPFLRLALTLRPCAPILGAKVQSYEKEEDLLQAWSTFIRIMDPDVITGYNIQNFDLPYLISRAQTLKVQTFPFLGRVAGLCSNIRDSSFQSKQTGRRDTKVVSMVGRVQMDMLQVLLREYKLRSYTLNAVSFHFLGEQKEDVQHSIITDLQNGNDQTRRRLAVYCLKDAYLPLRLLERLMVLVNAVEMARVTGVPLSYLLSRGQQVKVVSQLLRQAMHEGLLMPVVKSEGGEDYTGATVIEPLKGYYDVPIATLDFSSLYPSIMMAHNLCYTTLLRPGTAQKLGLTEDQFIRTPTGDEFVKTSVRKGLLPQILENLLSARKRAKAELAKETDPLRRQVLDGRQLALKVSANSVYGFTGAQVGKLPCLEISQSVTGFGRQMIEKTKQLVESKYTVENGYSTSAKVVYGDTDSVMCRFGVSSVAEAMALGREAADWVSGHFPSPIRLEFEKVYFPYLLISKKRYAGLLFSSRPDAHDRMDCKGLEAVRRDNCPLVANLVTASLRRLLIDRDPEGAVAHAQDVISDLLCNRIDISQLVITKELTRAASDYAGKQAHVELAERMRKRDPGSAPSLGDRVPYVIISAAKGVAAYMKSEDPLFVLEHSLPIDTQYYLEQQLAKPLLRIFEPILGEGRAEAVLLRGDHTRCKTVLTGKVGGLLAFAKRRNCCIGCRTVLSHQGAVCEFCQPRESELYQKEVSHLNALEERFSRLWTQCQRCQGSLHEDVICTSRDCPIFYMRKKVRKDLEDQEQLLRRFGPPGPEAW
Chain of UniProt Q9BRP1 (Q9BRP1 whole entry, looked up): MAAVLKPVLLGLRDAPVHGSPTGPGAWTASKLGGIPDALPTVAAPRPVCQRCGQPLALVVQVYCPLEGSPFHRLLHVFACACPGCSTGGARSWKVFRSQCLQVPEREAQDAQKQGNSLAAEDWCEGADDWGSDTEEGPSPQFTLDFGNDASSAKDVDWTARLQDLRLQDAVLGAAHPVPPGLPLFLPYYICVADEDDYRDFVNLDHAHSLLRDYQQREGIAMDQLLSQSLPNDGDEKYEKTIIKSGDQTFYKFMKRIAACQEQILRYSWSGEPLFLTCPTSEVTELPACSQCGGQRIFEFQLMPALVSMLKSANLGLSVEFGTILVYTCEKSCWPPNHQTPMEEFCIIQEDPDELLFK
Chain of UniProt P09884 (P09884 whole entry, looked up): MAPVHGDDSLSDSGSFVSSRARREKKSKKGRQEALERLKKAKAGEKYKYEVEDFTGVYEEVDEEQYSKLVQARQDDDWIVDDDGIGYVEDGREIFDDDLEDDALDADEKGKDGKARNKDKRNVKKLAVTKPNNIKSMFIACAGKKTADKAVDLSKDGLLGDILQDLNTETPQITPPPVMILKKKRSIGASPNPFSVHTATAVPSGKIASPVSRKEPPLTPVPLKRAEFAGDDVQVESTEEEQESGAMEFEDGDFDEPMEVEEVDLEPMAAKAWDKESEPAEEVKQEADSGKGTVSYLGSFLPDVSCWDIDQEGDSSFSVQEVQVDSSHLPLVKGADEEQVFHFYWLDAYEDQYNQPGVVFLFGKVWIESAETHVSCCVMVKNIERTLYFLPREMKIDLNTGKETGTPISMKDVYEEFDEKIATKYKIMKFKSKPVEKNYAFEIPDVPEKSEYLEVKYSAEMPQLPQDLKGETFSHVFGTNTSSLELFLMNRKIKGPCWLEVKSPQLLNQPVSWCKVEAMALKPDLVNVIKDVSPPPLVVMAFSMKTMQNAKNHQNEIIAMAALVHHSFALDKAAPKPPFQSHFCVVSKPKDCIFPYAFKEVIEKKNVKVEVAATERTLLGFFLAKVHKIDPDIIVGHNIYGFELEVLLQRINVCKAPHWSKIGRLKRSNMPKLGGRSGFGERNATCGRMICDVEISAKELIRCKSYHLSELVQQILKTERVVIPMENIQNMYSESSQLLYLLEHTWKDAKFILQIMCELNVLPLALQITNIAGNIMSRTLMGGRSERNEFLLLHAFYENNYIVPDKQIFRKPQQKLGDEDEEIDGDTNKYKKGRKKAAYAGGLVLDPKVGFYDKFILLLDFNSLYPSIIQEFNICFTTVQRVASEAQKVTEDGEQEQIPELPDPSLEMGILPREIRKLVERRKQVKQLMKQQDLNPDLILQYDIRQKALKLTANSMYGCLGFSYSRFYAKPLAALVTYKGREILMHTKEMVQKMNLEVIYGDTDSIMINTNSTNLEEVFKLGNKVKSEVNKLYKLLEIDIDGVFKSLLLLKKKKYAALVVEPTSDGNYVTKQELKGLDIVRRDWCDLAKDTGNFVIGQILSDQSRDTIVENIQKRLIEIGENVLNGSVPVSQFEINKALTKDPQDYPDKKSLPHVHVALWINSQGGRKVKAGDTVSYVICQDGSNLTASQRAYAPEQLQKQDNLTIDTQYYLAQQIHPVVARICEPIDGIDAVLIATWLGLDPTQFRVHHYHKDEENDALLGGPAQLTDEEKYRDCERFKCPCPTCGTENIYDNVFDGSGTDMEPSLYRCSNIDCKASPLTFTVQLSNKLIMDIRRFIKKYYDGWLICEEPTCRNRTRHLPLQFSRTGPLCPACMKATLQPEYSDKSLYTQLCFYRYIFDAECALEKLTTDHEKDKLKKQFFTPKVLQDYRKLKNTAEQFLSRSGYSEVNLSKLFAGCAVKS
Chain of UniProt Q16401 (Q16401 whole entry, looked up): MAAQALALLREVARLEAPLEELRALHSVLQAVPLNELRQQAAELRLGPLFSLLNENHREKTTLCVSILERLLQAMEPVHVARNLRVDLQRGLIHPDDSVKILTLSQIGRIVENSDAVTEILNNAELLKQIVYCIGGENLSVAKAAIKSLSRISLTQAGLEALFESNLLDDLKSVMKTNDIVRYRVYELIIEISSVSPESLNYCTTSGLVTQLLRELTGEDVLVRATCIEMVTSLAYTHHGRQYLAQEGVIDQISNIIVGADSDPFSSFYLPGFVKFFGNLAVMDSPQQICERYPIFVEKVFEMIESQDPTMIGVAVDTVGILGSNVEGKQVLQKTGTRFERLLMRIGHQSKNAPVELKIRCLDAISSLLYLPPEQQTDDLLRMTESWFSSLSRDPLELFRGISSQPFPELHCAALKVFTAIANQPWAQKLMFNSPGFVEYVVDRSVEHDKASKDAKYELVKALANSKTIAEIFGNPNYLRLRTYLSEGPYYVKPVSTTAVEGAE
Chain of UniProt P53609 (P53609 whole entry, looked up): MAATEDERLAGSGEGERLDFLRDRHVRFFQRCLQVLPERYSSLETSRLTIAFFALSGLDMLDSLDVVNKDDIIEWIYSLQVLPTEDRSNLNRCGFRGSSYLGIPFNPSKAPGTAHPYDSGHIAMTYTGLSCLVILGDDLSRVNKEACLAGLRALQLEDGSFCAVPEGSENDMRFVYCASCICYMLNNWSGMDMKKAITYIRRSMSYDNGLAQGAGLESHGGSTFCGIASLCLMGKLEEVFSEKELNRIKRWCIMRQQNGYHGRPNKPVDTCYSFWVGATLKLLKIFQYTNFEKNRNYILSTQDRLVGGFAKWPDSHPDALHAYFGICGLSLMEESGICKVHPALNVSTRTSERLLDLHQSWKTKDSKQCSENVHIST
Chain of UniProt P49585 (P49585 whole entry, looked up): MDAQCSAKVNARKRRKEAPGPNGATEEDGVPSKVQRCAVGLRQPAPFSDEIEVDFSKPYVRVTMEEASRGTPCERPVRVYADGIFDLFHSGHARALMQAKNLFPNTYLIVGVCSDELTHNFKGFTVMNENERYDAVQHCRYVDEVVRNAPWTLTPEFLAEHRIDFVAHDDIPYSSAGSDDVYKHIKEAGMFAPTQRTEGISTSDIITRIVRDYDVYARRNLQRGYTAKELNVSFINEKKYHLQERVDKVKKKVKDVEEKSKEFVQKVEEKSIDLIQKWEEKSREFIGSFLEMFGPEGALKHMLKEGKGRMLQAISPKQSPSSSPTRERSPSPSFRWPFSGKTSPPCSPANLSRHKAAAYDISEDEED
Chain of UniProt Q9Y478 (Q9Y478 whole entry, looked up): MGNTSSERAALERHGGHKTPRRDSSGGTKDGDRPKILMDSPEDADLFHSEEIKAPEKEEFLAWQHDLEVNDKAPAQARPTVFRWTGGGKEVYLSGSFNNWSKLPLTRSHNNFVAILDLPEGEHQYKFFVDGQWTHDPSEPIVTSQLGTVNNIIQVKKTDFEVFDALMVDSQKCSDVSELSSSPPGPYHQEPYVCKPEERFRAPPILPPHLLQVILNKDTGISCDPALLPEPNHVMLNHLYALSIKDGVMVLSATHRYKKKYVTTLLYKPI
Chain of UniProt Q7RTV0 (Q7RTV0 whole entry, looked up): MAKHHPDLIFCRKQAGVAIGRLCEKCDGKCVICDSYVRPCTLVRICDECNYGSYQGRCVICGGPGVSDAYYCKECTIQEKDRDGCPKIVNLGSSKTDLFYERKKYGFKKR

log2 fold change, active:
PPP1R14A (UniProt Q96A00) 0.341

log2 fold change, inactive:
PHF5A (UniProt Q7RTV0) -0.03, PRKAR2A (UniProt P13861) -0.021, PRUNE1 (UniProt Q86TP1) 0.051, POMP (UniProt Q9Y244) -0.018, PPT2 isoform 3 (UniProt Q9UMR5) 0.038, PIP4P1 isoform 2 (UniProt Q86T03) 0.002, POLD1 (UniProt P28340) 0.05, PGGT1B (UniProt P53609) 0.021, PRMT3 (UniProt O60678) 0.028, PEX11B (UniProt O96011) 0.142, PCYT1A (UniProt P49585) -0.09, PISD (UniProt Q9UG56) 0.02, PSMD5 (UniProt Q16401) -0.001, PRPF40A (UniProt O75400) -0.037, PDIK1L (UniProt Q8N165) -0.034, PMPCA (UniProt Q10713) 0.07, PDCD2L (UniProt Q9BRP1) -0.078, PSMC6 (UniProt P62333) 0.015, PRKAB1 (UniProt Q9Y478) 0.019, PDSS2 (UniProt Q86YH6) 0.026, POLA1 (UniProt P09884) -0.013, PGM3 isoform 4 (UniProt O95394) 0.042
